Values joined by “and” are separate entries in the source; they are usually repeats but may differ in a detail not shown here. Equal entries are not always repeated. The panel holds about 79,000 compounds, 15% with a hit somewhere; the sample as a whole holds those more often. Values without a mark were called inactive. Active and inactive are the calls of the source. Cut-off read from the data, not from the text of the source: active = growth inhibition above about 70%; inactive = the rest.
How the values were obtained:
[1] = NCI Yeast Anticancer Drug Screen. Data for the rad50 strain (AID 155);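 note: 0% = growth of vehicle-only cultures of the same strain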; details: S. cerevisiae rad50 strain growth inhibition; at 50.0 µM; stronger effect = higher value
Summary of the method: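 Growth of the mutant yeast was measured after compound exposure and referenced to vehicle-treated cultures.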

[2] = NCI Yeast Anticancer Drug Screen. Data for the mec2-1 strain (AID 157); details: S. cerevisiae mec2-1 strain, at 50.0 µM, stronger effect = higher value
Summary of the method: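 Yeast mec2-1 mutant treated with compound. Readout: growth inhibition vs vehicle controls.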

[3] = NCI Yeast Anticancer Drug Screen. Data for the sgs1 mgt1 strain (AID 161);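 note: 0% = growth of cultures given vehicle only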; details: S. cerevisiae sgs1 mgt1 strain, at 50.0 µM, stronger effect = higher value
Summary of the method: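 Test agents were incubated with a DNA-repair-mutant yeast strain. Growth was then read and compared against vehicle-treated controls.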

[4] = NCI Yeast Anticancer Drug Screen. Data for the cln2 rad14 strain (AID 165);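 note: 0% = growth equal to vehicle treated cultures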; details: S. cerevisiae cln2 rad14 strain, at 50.0 µM, stronger effect = higher value
Summary of the method: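 cln2 rad14 yeast strain; compound exposure; growth inhibition read vs vehicle controls.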

[5] = NCI Yeast Anticancer Drug Screen. Data for the bub3 strain (AID 167); details: S. cerevisiae bub3 mutant strain, at 50.0 µM, stronger effect = higher value
Summary of the method: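 Whole-cell yeast assay. The mutant strain was incubated with compounds, and growth inhibition was determined by comparison with vehicle-treated cells.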

[6] = NCI Yeast Anticancer Drug Screen. Data for the mlh1 rad18 strain (AID 175); details: S. cerevisiae mlh1 rad18 strain growth inhibition; at 50.0 µM; stronger effect = higher value
Summary of the method: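 Yeast w/ defined DNA-repair lesions; compound exposure; growth vs vehicle controls → % inhibition.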

Compound	growth inhibition [1]	growth inhibition [2]	growth inhibition [3]	growth inhibition [4]	growth inhibition [5]	growth inhibition [6]
COc1ccc(Cc2nccc3cc(OC)c(OC)cc23)cc1OC	-4.15% and -16.3%	-19.4% and -28%	-6.9% and 11.4%	-2.9% and -11.6%	-11.7% and -7.9%	-21.1% and -29.4%
OC(CN(C1CCCCC1)C1CCCCC1)c1ccc(Cl)c(Cl)c1 (stereo not given)	-3.1%	-30.9%	-14.4%	-36%	35.4%	-28.2%
[Ni+2].[O-]c1ccc(Cl)cc1C=NCc1ccccn1.[O-]c1ccc(Cl)cc1C=NCc1ccccn1	94.3% (active)	96.7% (active)	97.5% (active)	86.9% (active)	96.5% (active)	97.5% (active)
CCOP(=O)(OCC)/C(C#N)=C/c1cc(O)ccc1O	-34.2%	-35.1%	-51.9%	-10.2%	-47.9%	-45.8%
CC(=O)Oc1cccc2c1C(=O)C(C(=O)C=O)C1C(C=O)OC(C)(C)OC21C (stereo not given)	29.6%	0.1%	33.6%	14.8%	16.8%	12.1%
Cn1nc(-c2ccc(S(=O)(=O)F)cc2)s/c1=N/NC(=O)c1ccccc1	4%	2%	19.8%	23.4%	18.6%	3.65%
Nc1c(S(=O)(=O)O)cc(Nc2ccc(S(=O)(=O)O)c(Nc3nc(Cl)nc(Cl)n3)c2)c2c1C(=O)c1ccccc1C2=O	-14.3%	-31.8%	-27.4%	-14.3%	-32.7%	-37.9%
COc1ccccc1CC(C)NC(C)Cc1ccccc1OC (stereo not given)	2.25%	-3.4%	8.05%	-1.8%	-1.4%	7.6%
Nc1nnc[se]1	7.85%	5.35%	-8.1%	-1.55%	-4.2%	-1.6%
OCC1OC(n2cnc3cc(Cl)c(Cl)cc32)C(O)C1O (stereo not given)	-1.1%	13.8%	21.9%	-19.5%	6.4%	5%
NC1=C(N2CC2)C(=O)C(N)=C(N2CC2)C1=O	9.1%	-21.4%	-8.4%	7.9%	-25.6%	-12.7%
CC(=O)SCCC(NC(=S)Nc1ccccc1)P(=O)(Oc1ccccc1)Oc1ccccc1 (stereo not given)	-17.9%	10.3%	8.35%	-11.9%	-7.1%	-10.3%
O=[N+]([O-])c1ncccc1NCCN1CCCC1	-2.2%	-0.5%	-15.8%	-29.3%	7.05%	4.7%
NNc1cccc2c1CCC(N)C2 (stereo not given)	-0.35%	21.7%	6.35%	-11.4%	5%	9.65%
O=C(OCCOCCOC(=O)C(Cl)(Cl)Cl)C(Cl)(Cl)Cl	-47%	-33.1%	-29.4%	39.2%	-46.6%	7.95%
Cc1ccccc1[N+](=O)[O-]	19.1%	13.6%	2.5%	9.45%	-10.1%	-3.3%
[Cl][Pt+2][Cl].[NH-]c1ccc(Cl)cc1[NH-]	9.7%	-11.9%	-3.05%	8.15%	-11.1%	7.5%
O=C(C(Cl)Cl)N1CCCCC1	-5.2%	-0.3%	-5.5%	4.65%	0%	39.9%
O=[N+]([O-])c1ccc(NC(c2ccccc2)P(=O)(Oc2ccccc2)Oc2ccccc2)cc1 (stereo not given)	-1.75%	-6.4%	-43.1%	-6%	-2.05%	3.65%
O=C1C(=O)c2ccccc2C(O)=C1CN(CCCl)CCCl	31.6%	17.9%	27.2%	-21.9%	30.8%	29.8%

Compound	growth inhibition [1]	growth inhibition [2]	growth inhibition [3]	growth inhibition [4]	growth inhibition [5]	growth inhibition [6]
CCOP(=O)(NC12CC3CC(CC(C3)C1)C2)OCC	-1.5%	8.2%	-7.5%	5.25%	19.6%	-18.2%
CC12CCC3C(CCC4=CC(=O)CCC43C=O)C1CCC2Oc1ccccc1 (stereo not given)	20.7%	-9.7%	25%	23.6%	12.4%	25.6%
CCNC(=S)S	-7.35%	-8.4%	-13.1%	-0.6%	-2.25%	-3.75%
O=c1c2cc(Br)cc(Br)c2[nH]c(=S)n1-c1ccccc1	-2.45%	31.4%	21.5%	21.4%	27.6%	19.8%
CC(C)N(N=O)C(C)C	13.7%	-4.6%	6.85%	1.9%	0.95%	16.5%
CC(=O)Nc1ccc(C(=O)O)cc1 (tested in a mixture with another compound)	-25.9%	-43.6%	-17.4%	3.65%	-46.2%	-7.75%
O=[Te]=O	20.4%	-8.15%	17.4%	5%	5.55%	11.4%
CCC(=O)C1(c2ccccc2)CCN(C)CC1	-20.7%	-35.7%	12.8%	-16.5%	-12.9%	6.7%
CCOC(=O)C1=C(OC(OCC)C(CC)[Se]c2ccccc2)CCC1 (stereo not given)	50.4%	10.6%	40%	22.4%	22.7%	39.9%
CCC1CN2CCC1CC2C(O)c1cc[n+]([O-])c2ccc(OC)cc12 (stereo not given)	-11.7%	7.25%	-7.6%	1.75%	-8.05%	-12.4%
Cc1cc(C)cc(C(O)(C(=O)O)c2ccccc2)c1 (stereo not given)	-0.75%	-5.35%	-5.45%	5.55%	-5.9%	-4.9%
O=C(NCCN1CCOCC1)c1ccc2cc(C(=O)N3CC(CCl)c4ccc([N+](=O)[O-])cc43)[nH]c2c1 (stereo not given)	88.5% (active)	92.2% (active)	88% (active)	88.8% (active)	89.8% (active)	89.9% (active)
Cc1c([N+](=O)[O-])cc(C(C)(C)C)c(O)c1[N+](=O)[O-]	60.6%	63.1%	72.2% (active)	43.5%	27.1%	70.6% (active)
C[C@]12CCC(=O)N[C@@H]1CC[C@@H]1[C@@H]2CC[C@]2(C)[C@@H](OC(=O)COc3ccc(N(CCCl)CCCl)cc3)CC[C@@H]12	0.45%	4.7%	0.15%	11.8%	5.75%	-12.8%
C/C=C/CC1(CCC(C)C)C(=O)NC(=O)NC1=O	24.4% and 26.9%	8.05% and -0.65%	9.9% and 4.75%	-19.1% and -4.55%	-5.4% and -2.35%	10.3% and 17.4%
Cc1nccc2c1[nH]c1ccc(Br)cc12	13.7%	11.6%	-7.55%	-2%	9.55%	1.25%
[F][Sn]([c]1ccc(Cl)cc1)([c]1ccc(Cl)cc1)[c]1ccc(Cl)cc1	98.2% (active)	95.2% (active)	98.5% (active)	95.9% (active)	96.2% (active)	98.2% (active)
[C-]#[O+].[C-]#[O+].[C-]#[O+].[C-]#[O+].[Cr].c1ccc([PH+](CC[PH+](c2ccccc2)c2ccccc2)CC[PH+](c2ccccc2)c2ccccc2)cc1	14.9%	3.75%	-3.35%	32.2%	19.4%	6.2%
CC([NH-])C(C)[NH-].CC([NH-])C(C)[NH-].CC([NH-])C(C)[NH-].[Cr+6] (stereo not given)	9.9%	22.8%	10.7%	2%	1.9%	8.15%
O=C(/C=C/c1ccccc1)Nc1ccc(Cl)cc1C(=O)c1ccccc1	-2.6%	14.8%	7.6%	-6.6%	40.4%	20.4%
